# ELG1 genotoxic: genotoxicity induction in ELG1-luciferase HEK293T cells | HEK293T ELG1-luciferase reporter, luminescence, 16 h | Potency, µM (doses to about 46 µM), for the others: at the top dose activity change, positive = activation, hits mostly activators | actives 1.3% (n = 330,000) | AID 504466; also: % of control where 0% means no effect; nearly all actives have a fitted effect of over 60% in size
#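 Genotoxicity was scored as increased ELG1-luciferase reporter signal, measured by ONE-Glo luminescence (30 min, room temperature). Compound or vehicle exposure of the HEK293T reporter cells lasted 16 hr at 37°C.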
# Rab9 promoter act: Rab9 promoter activation | actives 2.8% (n = 320,000) | AID 485297 | Huh7 Rab9 promoter-luciferase reporter, luminescence, 24 h | Potency, µM (series often up to 9.22 µM), for inactives: at the top dose activation, negative = inhibition, most hits filed as activators; also: % of control where 0% means no effect; nearly all actives have a fitted effect of over 60% in size
#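 Steps: seed 1500 Huh7 Rab9-luc cells per well, rest 2 h at 37 °C; add compound in DMSO; incubate 24 h; add luciferase reagent, 10 min ambient; read luminescence.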
# KinaseGlo FLuc: blocks Kinase-Glo luciferase, a counter-screen artifact. actives 0.28% (n = 200,000). Potency, µM (highest dose often 38.3 µM), for the others: at the highest dose activity change, negative = inhibition, hits mostly inhibitors. AID 1379. Q27757. Kinase-Glo luciferase, ATP luminescence, 8 min; also: % is scaled to controls: 0 for no effect and ±100 for the full control effect; nearly all actives have a fitted effect of over 60% in size
#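 Recombinant Kinase-Glo luciferase, 10 uM ATP (linear range), luciferin; imidazole pH 7.2 / KCl / MgCl2 / Tween / BSA buffer; 8 min RT; luminescence.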
# SMN2 splice up: increases expression of the SMN2 splice variant; HEK293 SMN2-luciferase splicing reporter, luminescence, 30-36 h; Potency, µM (highest dose often 46.1 µM), inactives show at the top dose activity change, positive = activation, hits mostly activators; actives 2.8% (n = 210,000); AID 1458; also: % of control where 0% means no effect; nearly all actives have a fitted effect of over 55% in size
#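 HEK293 cells carry an SMN2 minigene-luciferase reporter in which exon 7 inclusion puts luciferase in frame. Cells were seeded at 2000 cells/well, attached for 10-12 hours, then exposed to compounds for 30-36 hours at 37C before ONE-Glo luminescence.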
# FLuc counter: inhibits or activates purified firefly luciferase, miR-21 counter-screen; P08659; purified FLuc, Km substrates, luminescence inhibition; Potency, µM (top dose mostly 57.5 µM), for the others: at the highest dose activity change, negative = inhibition, actives largely listed as inhibitors; actives 6.9% (n = 360,000); AID 588342;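 also: plate controls were vehicle for no effect and reference inhibitor for full effect; nearly all actives have a fitted effect of over 55% in size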
# Target sequence (P08659 whole entry, looked up): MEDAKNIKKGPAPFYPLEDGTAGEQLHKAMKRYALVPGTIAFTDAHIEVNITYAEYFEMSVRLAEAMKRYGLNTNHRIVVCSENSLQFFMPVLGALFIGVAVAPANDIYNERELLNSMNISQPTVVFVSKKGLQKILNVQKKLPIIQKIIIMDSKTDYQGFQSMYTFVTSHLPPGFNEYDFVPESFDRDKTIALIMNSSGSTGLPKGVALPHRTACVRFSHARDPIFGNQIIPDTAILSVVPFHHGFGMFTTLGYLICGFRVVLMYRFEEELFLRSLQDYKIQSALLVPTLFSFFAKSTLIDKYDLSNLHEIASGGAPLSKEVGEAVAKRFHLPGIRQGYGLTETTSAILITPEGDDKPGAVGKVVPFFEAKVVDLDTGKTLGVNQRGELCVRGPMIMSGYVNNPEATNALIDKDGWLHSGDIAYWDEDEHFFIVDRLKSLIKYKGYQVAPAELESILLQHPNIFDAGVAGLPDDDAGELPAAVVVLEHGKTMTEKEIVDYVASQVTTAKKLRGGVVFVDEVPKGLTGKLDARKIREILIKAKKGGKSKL
#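 Purified P. pyralis luciferase (10nM final) with 10uM D-luciferin and 10uM ATP (Km levels) in 50mM Tris acetate pH 7.5, 10mM Mg acetate, 0.01% Tween-20, 0.05% BSA; qHTS 6-point titration, ~60 µM downward; luminescence read.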
# NPC1 prom act: activates the NPC1 promoter; Huh7 NPC1 promoter luciferase reporter, 24 h; actives 2.4% (n = 320,000); Potency, µM (highest dose often 9.22 µM), for inactives: at the highest dose activation, most hits filed as activators; also: % of control where 0% means no effect; nearly all actives have a fitted effect of over 60% in size
#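 Quantitative HTS used a cell-based reporter: Huh7 cells stably bearing the NPC1 promoter upstream of luciferase were treated with compounds for 24 h, and promoter activation was read as luminescence.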
# Active calls of the source: *; ? = inconclusive; . = not tested or not shown; [ ] = remark or other dose. Rows were chosen to be rich in hits. Some 7.5% of all compounds tested hit in one or more screens of this group. Calls follow the shape of the dose curve; as a rule, active = well fitted curve in the direction sought with a large enough effect; inconclusive = small, poorly fitted or top-dose-only effect, or another doubt; inactive = no such curve, though single readings can be large; an effect the other way counts as inactive or inconclusive. Potency is read from the fitted curve at half-maximal effect.
SMILES,ELG1 genotoxic,Rab9 promoter act,KinaseGlo FLuc,SMN2 splice up,FLuc counter,NPC1 prom act
CCCCn1cnc2sc(-c3ccccc3)cc2c1=O,?,1.6µM*,-1%,24%,5.4µM*,1.4µM*
O=[N+]([O-])c1ccc(Sc2nccn2Cc2ccccc2)c([N+](=O)[O-])c1,-27%,16%,-2%,10%,0%,11%
Nc1c(N=Nc2cccc(Cl)c2)c(=O)[nH]n1-c1ccccc1,5%,25%,-1%,21%,-3%,14%
COc1ccc2oc(C(=O)Nc3ccc(C)cn3)c(C)c2c1,5.8µM*,3.2µM*,.,.,1.9µM*,2.5µM*
COc1ccc(C(=O)n2nc(-c3ccc(Cl)cc3)nc2NCc2ccco2)cc1,.,.,.,9%,-3%,.
CC(=O)c1cccc(NC(=O)C(C)N(C)CC(=O)Nc2ccc(Cl)cc2)c1 (stereo not given),-4%,-1%,.,.,1%,-9%
CCOC(=O)CNC(=O)CSc1nc(-c2cccc(C)c2)ns1,-4%,6%,-3%,5%,24µM*,2%
Cc1ccc2sc(-c3ccc(NC(=O)c4cc(-n5cnnc5)ccc4Cl)cc3)nc2c1,22%,?,1%,13µM*,6µM*,?
Cc1ccc(NC(=S)C2=C(O)c3ccccc3N(C)S2(=O)=O)cc1,-6%,5%,4%,-10%,19µM*,0%
O=C(O)/C=C/c1ccc(OCc2cccc(F)c2)cc1,26%,-2%,4%,.,17µM*,1%
Cc1cccc(Nc2nnc(SCC(=O)NC3CCCc4ccccc43)s2)c1 (stereo not given),-8%,-2%,3%,-36%,6µM*,-6%
O=C(CN1C(=O)NC2(CCCCC2)C1=O)Nc1ccc2[nH]c(=O)[nH]c2c1,1%,-7%,.,.,-2%,-2%
O=C(Nc1ccccc1)O/N=C/c1ccccc1Cl,15%,-3%,-16%,0%,?,6%
CN1CCN(c2ccc(NC(=O)c3ccco3)cc2Cl)CC1,8.2µM*,0.63µM*,.,.,4.8µM*,0.4µM*
Cc1ccc(C(=O)Nc2ccc3ccccc3n2)cc1,?,0.63µM*,.,.,1.7µM*,3.2µM*
Cc1ccc(-c2nc(NC(=O)CSc3nnc(C)s3)ns2)cc1,3%,-7%,2%,6%,19µM*,8%
O=C(Nc1ncc(Cc2cccc(Cl)c2)s1)c1cccs1,4%,?,-2%,16%,15µM*,?
c1ccc(-c2cnc(-c3ccccc3)nc2)cc1,?,0.35µM*,-25%,7.1µM*,0.3µM*,0.56µM*
Cc1ccc(NC(=O)COC(=O)C2=COCCO2)cc1,8%,2%,-3%,-5%,?,-3%
O=C(NNC(=S)Nc1ccc(F)cc1)c1cccc([N+](=O)[O-])c1,2%,0%,.,.,-9%,1%
O=C(N/N=C/c1ccccn1)c1cccs1,?,7%,?,-45%,19µM*,5%
Cc1ccc(COc2ccc(C)nc2[N+](=O)[O-])cc1,3.7µM*,0.71µM*,.,.,2.4µM*,0.79µM*
CNC(=O)c1csc(-c2ccc(C)cc2)n1,?,?,6%,25%,17µM*,?
O=C(Cn1cc(SCc2ccccc2Cl)c2ccccc21)N1CCOCC1,13%,?,1%,18µM*,12µM*,?
O=C(Cn1ncc2c1-c1ccccc1OC2)N1CCN(Cc2ccc3c(c2)OCO3)CC1,-6%,-10%,3%,-18%,5%,-2%
SMILES,ELG1 genotoxic,Rab9 promoter act,KinaseGlo FLuc,SMN2 splice up,FLuc counter,NPC1 prom act
CC(=O)Nc1ccc(NC(=O)CSc2nnc(-c3ccc4c(c3)OCO4)o2)cc1,8%,.,.,.,.,.
Cc1nc(NCc2ccccc2)c2nc(-c3ccccc3)n(CCN3CCOCC3)c2n1,.,.,-4%,-5%,.,.
Cc1occc1C(=O)n1cnc2ccccc21,0%,-3%,0%,?,-2%,0%
Fc1ccccc1Nc1n[nH]c(=S)s1,?,?,0%,13µM*,?,14%
Cc1ccc(Cn2ccn(CC(=O)Nc3ccccc3C(F)(F)F)c(=O)c2=O)cc1,.,.,.,.,3%,.
OC(CNc1ncnc2sccc12)c1ccccc1 (stereo not given),8%,1%,.,.,17µM*,?
CN(C)S(=O)(=O)c1cccc(NC(=S)NC23CC4CC(CC(C4)C2)C3)c1,-17%,-1%,.,.,2%,-1%
COc1ccc(COC(=O)C2CCN(C(=O)c3ccc(Cl)cc3)CC2)cc1F,0%,2%,.,.,-2%,-9%
Cc1cccc(-n2ncc3c(Nc4ccc(F)cc4)ncnc32)c1,15µM*,2.5µM*,1%,11µM*,?,?
CN1C(=O)/C(=C\C=C2/CCCN2C)N(C)C1=S,?,?,-12%,?,?,25%
Cc1ccc(/C=N/NC(=O)c2c[nH]c3ccccc23)s1,14%,0.56µM*,-1%,13µM*,7.6µM*,1.6µM*
Oc1c(C=Nc2cccc3cccnc23)sc2ccccc12,3.3µM*,-20%,10µM*,-6%,0.38µM*,-4%
O=C(CSc1ncnc2ccccc12)c1ccc2c(c1)OCCO2,?,2.8µM*,.,.,3.4µM*,?
CCC(=O)Nc1ccc(N2CCN(C(=O)c3ccco3)CC2)c(Cl)c1,-3%,-4%,.,.,-1%,-3%
Cc1[nH]c2ccccc2c1N=Nc1cccc(C(=O)O)c1,19%,2.2µM*,5%,13µM*,11µM*,3.2µM*
COC(=O)N/N=C(C)\C=C\c1ccco1,7%,0%,-8%,4%[1.84 µM],-2%,-3%
CCC(=O)NNc1ncnc2c1cnn2-c1cccc(C)c1,5%,-2%,-2%,-7%,-11%,1%
CCCN(CC(=O)Nc1ccccc1C)C(=O)c1ccc2c(c1)S(=O)(=O)N=C1CCCCCN12,1%,7%,.,.,-1%,-2%
COc1cc(C(=O)NCCOc2cc(C)cc(C)c2)cc(OC)c1OC,-4%,-19%,.,.,1%,-32%
CCOC(=O)c1sc(=NC(=O)c2cccs2)n(C)c1C,?,?,-12%,3.2µM*,1.3µM*,1%
CC(=O)CSc1nnc(-c2ccc3c(c2)OCO3)o1,?,2.8µM*,-8%,14µM*,6.7µM*,?
CCCOc1cccc(NC(=O)c2c(-c3ccccc3Cl)noc2C)c1,.,.,.,-27%,-8%,.
COc1ccc(OCc2nnc(SCC(=O)Nc3cccc(Cl)c3)o2)cc1,0%,0%,.,.,19µM*,-2%
Fc1ccc(C2=CSC3=NCCN23)cc1,1%,-2%,1%,-1%,-13%,0%

# High-throughput results (PubChem)
